In PubChem BioAssay (NCI) one finds growth data, which are given here for 26 molecules.

Compounds without any hit were thinned out: in the full panel of roughly 83,000, 20% have a hit.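 The test compound was applied at a single concentration to cells in 96-well plates for 48 hours, and percent growth was recorded.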 A number with no mark means an inactive call. Active and inactive are the calls of the source. The calls were made as follows: active = growth percent below 10; inactive = the rest.

Test in all cases: NCI-60 one-dose screen, 48 h (100 = growth as untreated, 0 = no growth, -100 = all killed)
Holding throughout (conditions): 10 µM unless noted

For test [1], the system named is NCI-H23 lung.
In test [2] the test system is NCI-H226 lung.
Test [3] deals with NCI-H322M lung.
In test [4] the test system is HOP-62 NSCLC.
Test [5] has as its system NCI-H460 lung.
Test [6] has as its system HOP-92 NSCLC.
The subject of test [7] is NCI-H522 lung.
Test [8] concerns A549/ATCC NSCLC.
The test system of test [9] is 786-0 renal.
Test [10] has as its system COLO 205 colon.

As for `O=C1c2cccc3cccc(c23)C(=O)N1CCCCN1CCN(CCCCOc2ccc(-c3nc4ccc(N5CCOCC5)cc4[nH]3)cc2)CC1`, the growth in test [1] was 79.2%; in test [2], 90.9%; in test [3] it was 94.8%; in [4], 98.3%; in test [5], 75%; in [6], -29.5% (active). Moreover, the growth was 70.4% in [7], 39.6% in test [8], 80.6% in [9] and 93.9% in [10].
As to `Cc1nc(/N=C(\N)NC(=O)Nc2cccc([N+](=O)[O-])c2)sc1C`, the growth is 81.8% in test [1]; 90.5% in test [2]; 93.7% in test [3]; 83.3% in [4]; 90.5% in test [5]; 84.1% in [6]. Also, the growth is 49.2% in test [7], 89.1% in [8], 90.5% in [9] and 90.6% in test [10].
Consider `CCCN1CCN(c2ccc3nc(-c4ccc5nc(-c6ccc(OCC)cc6)[nH]c5c4)[nH]c3c2)CC1`, for which the growth in [1] was 19.5%; in [2] it was 65.1%; in test [3], 60.6%; in test [4], 55.7%; in test [5], -76.8% (active); in test [6] it was 39.3%. Moreover, the growth was -3.11% (active) in test [7], -71.4% (active) in test [8], 16.3% in [9] and -32% (active) in [10].
With `COc1cccc(-c2nc3sccn3c2-c2ccnc(NCCNS(=O)(=O)c3ccc(F)cc3)c2)c1`, the growth was 27.2% in test [1]; 24% in [2]; 58.6% in [3]; 43.7% in test [4]; 21.4% in [5]; 41% in test [6]. For the same molecule, the growth in test [7] is 32.3%; in test [8] it was 22.7%; in test [9] it was 41.6%; in [10], 23.4%.
On to `OCCN1CCN(c2nc(Nc3ccc(-c4nc5ccccc5[nH]4)cc3)c3cn[nH]c3n2)CC1`, for which the growth in test [1] was -75.6% (active); in [2], 106%; in [3], -89.8% (active); in [4], -93.2% (active); in [5], -85.4% (active); in test [6], -83.4% (active). For the same molecule, the growth in test [7] was -85.6% (active); in [8] it was -91.9% (active); in test [9], -88.5% (active); in [10], -81.4% (active).
With `COc1ccc(-c2cc(NC(=O)Nc3ccc4ncsc4c3)no2)cc1`, the growth in test [1] was 100%; in test [2], 101%; in test [3], 107%; in test [4], 111%; in test [5], 99.9%; in test [6], 105%. In addition, the growth in test [7] was 88.3%; in test [8], 103%; in [9] it was 99.1%; in test [10], 125%.
For the molecule `CCOc1nc(-c2ccccc2)cc2c(O)c(C(=O)O)[nH]c(=O)c12`, the growth was 60.9% in test [1]; 101% in test [2]; 147% in test [3]; 98.2% in [4]; 102% in test [5]; 28.2% in test [6]. For the same molecule, the growth was 136% in test [7], 108% in test [8], 111% in [9] and 118% in [10].
`NC1=C(Cl)C(=O)c2ccc(S(N)(=O)=O)cc2C1=O`: the growth was -49.8% (active) in [1]; -51% (active) in test [2]; -97% (active) in [3]; -68.2% (active) in [4]; -65.8% (active) in test [5]; -58.1% (active) in [6]. The growth was -84.1% (active) in test [7], -53.7% (active) in test [8], -29.8% (active) in test [9] and -90.3% (active) in test [10].
As for `Cc1ccc(NS(=O)(=O)c2ccc(-c3cnc(C4CC4)o3)cc2)cc1C`, the growth in test [1] is 21.2%; in [2], 47.6%; in test [3] it was 42.7%; in test [4], 33.7%; in test [5], 12.3%; in [6], 29.6%. For the same molecule, the growth was -7.94% (active) in test [7], 27.1% in test [8], 43.4% in test [9] and -10.1% (active) in [10].
Take `CCCc1cc(=O)n2c(C(=O)Nc3ccc(F)cc3)c(C(=O)Nc3ccc(F)cc3)sc2n1`: the growth in test [1] was 81.9% [30 µM]; in test [2] it was 69.5% [30 µM]; in test [3], 54.8% [30 µM]; in [4], 27.8% [30 µM]; in test [5], 52% [30 µM]; in test [6] it was -36.3% [30 µM] (active). Besides, the growth in test [7] was 62.7% [30 µM]; in [8], 34.1% [30 µM]; in test [9], 17.6% [30 µM]; in [10] it was 71.4% [30 µM].
For `COc1ccc(N=Nc2nccs2)c(O)c1`, the growth in [1] was 79.3%; in test [2], 63.6%; in [3], 88.4%; in test [4], 66.3%; in test [5] it was 40.4%; in test [6] it was 52.8%. Besides, the growth in test [7] is 69.2%; in [8], 97.2%; in test [9], 18.9%; in test [10], 44.2%.
Turning to `CC(=O)c1cc2c(N)c(C(=O)Nc3cccc(F)c3C)sc2nc1C`, the growth in test [1] was 94.2%; in [2] it was 88%; in test [3], 95.7%; in test [4], 73.8%; in test [5] it was 83.1%; in [6], 73.1%. In addition, the growth in test [7] was 82.1%; in test [8] it was 56.5%; in test [9], 92.1%; in [10], 74.3%.
`COc1cccc(/C=N/NC(=O)c2ccccc2Nc2ccnc(C(F)(F)F)c2)c1O`: the growth in test [1] was 30.8%; in test [2], -20.2% (active); in test [3] it was 17.4%; in test [4], -6.28% (active); in [5], -6.96% (active); in test [6] it was 29.4%. Further, the growth in test [7] was 18.6%; in [8], 14.3%; in test [9], -2.01% (active); in test [10] it was 2.9% (active).
Consider `N#Cc1c(N)n(CCNC(=O)c2ccccc2)c2nc3ccccc3nc12`, for which the growth is 103% in test [1]; 97.2% in test [2]; 121% in test [3]; 111% in test [4]; 117% in [5]; -17.4% (active) in test [6]. The growth is 84.2% in [7], 105% in test [8], 92% in [9] and 115% in test [10].
`COc1ccc(Nc2nc(SC)nc(-c3cccc([N+](=O)[O-])c3)c2C#N)cc1`: the growth in test [1] was 73.6%; in [2] it was 18.3%; in test [3], 65.8%; in [4], 44.5%; in test [5], 30.4%; in [6], 61.3%. Also, the growth in test [7] is 80.8%; in [8] it was 31.4%; in test [9] it was 21.8%; in test [10], 81.5%.
On to `CN1CCN(c2nc(NCCCCNc3ccnc4cc(Cl)ccc34)c3ccccc3n2)CC1`, for which the growth is 82.8% in test [1]; 98.7% in test [2]; 84.9% in [3]; 76.5% in test [4]; 68.1% in test [5]; 54.8% in test [6]. For the same molecule, the growth in [7] was 39.8%; in [8], 49.3%; in test [9] it was 74.9%; in [10] it was -2.21% (active).
Consider `CCCCN(CCCC)CCCn1c(-c2ccccc2)ccc1-c1ccccc1`, for which the growth in test [1] was 52.9%; in test [2], 53.6%; in test [3], 86.7%; in test [4] it was 87.9%; in [5] it was 67.7%; in test [6] it was 44.7%. The growth in test [7] was 58.3%; in [8], 76%; in [9], 72.7%; in test [10], 61.3%.
As to `COc1cc2nc(N3CCCC3)nc(NCC3CCCCC3)c2cc1OC`, the growth in [1] was 57.3%; in test [2], 80.1%; in [3] it was 50.1%; in [4] it was 74.7%; in test [5], -45% (active); in [6], -16.9% (active). Further, the growth is -57.2% (active) in test [7], 6.9% (active) in test [8], -82.5% (active) in test [9] and -86.2% (active) in test [10].
Take `CN1CCN(Cc2ccc(NC(=O)c3cncc(C#Cc4cncn5ccnc45)c3)cc2C(F)(F)F)CC1`: the growth in test [1] is 63.1%; in [2], 34.4%; in test [3] it was 105%; in test [4] it was 81.4%; in test [5], 64.3%; in test [6] it was 38.8%. Besides, the growth in test [7] was 47.3%; in test [8] it was 74%; in test [9], 87.5%; in test [10], 32.3%.
In the case of `Cc1ccc(C2Oc3ccccc3C3CC(c4cccs4)=NN32)cc1` (stereo not given), the growth in [1] is 93.4%; in [2], 84.7%; in test [3], 91.5%; in [4], 105%; in test [5] it was 101%; in test [6], 81.7%. Also, the growth in [7] is 88.7%; in test [8], 103%; in test [9] it was 99.8%; in test [10] it was 104%.
On to `C=C1c2nc3ccccc3n2C=C(c2ccc(OC)cc2)N1Cc1ccccc1`, for which the growth in test [1] is 81.3%; in test [2], 102%; in test [3], 102%; in [4] it was 136%; in [5] it was 90.8%; in [6] it was 95.9%. In addition, the growth in test [7] is 64.5%; in test [8], 96%; in test [9], 83.6%; in test [10], 92.8%.
On to `O=C1C=C(OCC=C(Cl)Cl)C(=O)c2ccccc21`, for which the growth in [1] was 57.4%; in test [2], 97.3%; in test [3] it was 101%; in test [4], 87.2%; in test [5], 99.9%; in test [6], 73.7%. In addition, the growth was 51.8% in test [7], 91.3% in [8], 94.9% in test [9] and 137% in test [10].
As to `Cn1c(NCCc2ccc(O)c(O)c2)nc2c1c(=O)n(Cc1ccc(Br)cc1)c(=O)n2C`, the growth is 86.4% in test [1]; 84.1% in test [2]; 87.8% in test [3]; 108% in [4]; 94.3% in test [5]; 61.1% in [6]. Further, the growth in test [7] is -26.6% (active); in [8], 83.9%; in [9], 82%; in [10], 50.5%.
For `Cn1c(NCCc2ccc(O)c(O)c2)nc2c1c(=O)n(Cc1ccc(Cl)c(Cl)c1)c(=O)n2C`, the growth in test [1] is 91.5%; in [2] it was 73.7%; in [3], 82.1%; in test [4] it was 104%; in test [5], 88.2%; in [6], 45.3%. Further, the growth is -28.7% (active) in [7], 80.3% in test [8], 83% in test [9] and 57.4% in test [10].
As to `O=C1/C(=C/c2cn(-c3ccccc3)nc2-c2ccccc2)SC(=S)N1CCc1ccccc1`, the growth is 102% in test [1]; 99.4% in test [2]; 113% in [3]; 94% in test [4]; 102% in test [5]; 122% in [6]. Further, the growth in [7] is 93.5%; in [8] it was 111%; in test [9] it was 106%; in test [10], 116%.
Take `COc1cc2c(cc1O)CC[C@@H]1[C@@H]2CC[C@]2(C)[C@@H](OCCCN(C)C)CC[C@@H]12`: the growth is -30% (active) in test [1]; 9.47% (active) in test [2]; -22.3% (active) in test [3]; -57.8% (active) in test [4]; -61.4% (active) in test [5]; -18.2% (active) in [6]. Also, the growth in test [7] was -90.8% (active); in [8], -33.7% (active); in [9], -83.8% (active); in test [10], -71% (active).
